{"source": "PubChem BioAssay (Tox21)", "note": "Several values for one entry are separate records, joined by “and”; a condition that tells them apart may be missing. Equal values may be shown once. Records with an inconclusive call do not appear. Entries that show only a call come without a potency. Activity calls are given as the source filed them. Calls come from the whole dose curve. Potency is the fitted concentration of half-maximal effect.", "data": [{"assay": "Nuclear factor erythroid 2-related factor 2/antioxidant responsive element (Nrf2/ARE) small molecule agonists: luciferase reporter gene qHTS assay in human keratinocytes (AID 1919969); note: nearly all actives have a fitted effect of over 35% in size", "details": "KeratinoSens HaCaT ARE-luciferase, luminescence, 24 h; series mostly up to 92.4 µM", "text": "National Center for Advancing Translational Sciences [NCATS]\nDivision of Preclinical Innovation [DPI]\nU.S. Environmental Protection Agency [EPA]\nNational Institutes of Environmental Health Sciences [NIEHS]\nNational Toxicology Program [NTP]\nU.S. Food and Drug Administration [FDA]\nOxidative stress has been implicated in the pathogenesis of a variety of diseases ranging from cancer to neurodegeneration. The antioxidant response element (ARE) signaling pathway plays an important role in the amelioration of oxidative stress. The KeratinoSens (Givaudan, Switzerland) is an in vitro test method which quantifies luciferase induction as a measure of activation of Keap1-Nrf2-antioxidationt/electrophile response element (ARE) dependant pathway in HaCaT human keratinocytes stably transfected with a selectable plasmid. The KeratinoSens assay is a cell-based assay with a reporter cell line to detect potential skin sensitizers by their ability to induce the Nrf2/ARE-response. The activation of the report gene under culture conditions can be detected by ONE-Glo Luciferase Assay System (Promega, Madison, WI). This cell line has been used to screen the Tox21 10K compound library to identify agonists that induce oxidative stress. The cytotoxicity of the Tox21 compound library against the KS-ARE cell line was tested in parallel by measuring the cell viability using CellTiter- Fluor assay system (Promega, Madison, WI) in the same wells.\nHaCaT derived cell line KeratinoSens were dispensed at 1,500 cells/5uL/well in 1536-well white wall/solid bottom plates using a Multidrop Combi (ThermoFisher Scientific, Waltham, MA) dispenser. After the assay plates were incubated at 37 C/5% CO2 for 5 h, 23 nL of compounds dissolved in DMSO, positive controls or DMSO only was transferred to the assay plate by a pintool workstation (Kalypsys, San Diego, CA). The plates were incubated at 37 C/5% CO2 for 23 h, followed by addition of 1uL/well of CellTiter-Fluor reagent into the assay plates using a Flying Reagent Dispenser (Aurora Discovery, San Diego, CA) for cell viability readout that measures cytotoxicity. After 1 h incubation at 37 C/5% CO2 the fluorescence intensity was measured using a ViewLux (PerkinElmer, Shelton, CT) plate reader. Then 4uL/well of One-Glo were added using a Flying Reagent Dispenser. After the plates were incubated at room temperature for 30 min, the luminescence intensity in the assay plates was measured using ViewLux plate reader.", "values": [{"smiles": "C[Si](C)O[Si](C)(C)O[Si](C)(C)O[Si](C)C", "Potency": "inactive"}, {"smiles": "C=CCCCCCCCCCCCC", "Potency": "inactive"}, {"smiles": "CCCCC/C=C/C=C/C=O", "Potency": "61.1 µM (active)"}, {"smiles": "NCCNCCNCCNCCN", "Potency": "inactive"}, {"smiles": "Cc1ccc(S(=O)(=O)O)c(C)c1", "Potency": "inactive"}, {"smiles": "Clc1ccccc1C(c1ccccc1)(c1ccccc1)n1ccnc1", "Potency": "inactive"}, {"smiles": "CC(C)CCCO", "Potency": "inactive"}, {"smiles": "C[N+](C)(CCOc1ccccc1)Cc1cccs1", "Potency": "inactive"}, {"smiles": "FC(F)(F)C(Cl)(Cl)Cl", "Potency": "inactive"}, {"smiles": "NC(=O)Nc1ccccc1", "Potency": "inactive"}, {"smiles": "O=C(Cl)c1ccccc1[N+](=O)[O-]", "Potency": "inactive"}, {"smiles": "OCCCC1CCCCC1", "Potency": "inactive"}, {"smiles": "O=C1CCCCC1", "Potency": "inactive"}, {"smiles": "CCOc1ccc(N)c([N+](=O)[O-])c1", "Potency": "inactive"}, {"smiles": "Cc1cc(C)c(C(=O)O)c(C)c1", "Potency": "inactive"}, {"smiles": "CC(C)(C)CC(C)(C)c1ccc(OCCOCC[N+](C)(C)Cc2ccccc2)cc1", "Potency": "inactive"}, {"smiles": "CC(N)CN", "note": "(stereo not given)", "Potency": "inactive"}, {"smiles": "CCCCCCCC(=O)OCCCCCC", "Potency": "inactive"}, {"smiles": "Cc1cc(C)cc(N)c1", "Potency": "inactive"}, {"smiles": "CC(C)OC(=O)CCCCC(=O)OC(C)C", "Potency": "inactive"}, {"smiles": "C=C(C)C(=O)OCCC[Si](Cl)(Cl)Cl", "Potency": "inactive"}, {"smiles": "O=C1CCC(=O)N1", "Potency": "inactive"}, {"smiles": "O=C(c1ccc(O)cc1O)c1ccc(O)cc1O", "Potency": "inactive"}, {"smiles": "c1coc(CNc2ncnc3nc[nH]c23)c1", "Potency": "inactive"}, {"smiles": "Clc1ccc2c(Cl)ccnc2c1", "Potency": "inactive"}, {"smiles": "C/C=C/CO", "Potency": "inactive"}, {"smiles": "CCCCOC(=O)C(=O)OCCCC", "Potency": "inactive"}, {"smiles": "O=Nc1ccc(Nc2ccccc2)cc1", "Potency": "9.74 µM (active) and 24.3 µM (active)"}, {"smiles": "Cn1cnc2c1c(=O)[nH]c(=O)n2C", "Potency": "inactive"}, {"smiles": "CCOC(=O)c1ccccc1C", "Potency": "inactive"}, {"smiles": "CSc1cnccn1", "Potency": "inactive"}, {"smiles": "Cc1cccc(N)n1", "Potency": "inactive"}, {"smiles": "OCC#CCO", "Potency": "inactive"}, {"smiles": "COc1ccc(COC(C)=O)cc1", "Potency": "inactive"}, {"smiles": "CCc1cnc(C(=O)O)c(C(=O)O)c1", "Potency": "inactive"}, {"smiles": "CCCCCCOC(=O)CC", "Potency": "inactive"}, {"smiles": "CN(C)CCOC(c1ccc(Cl)cc1)c1ccccn1", "note": "(stereo not given)", "Potency": "inactive"}, {"smiles": "CCC(=O)CC", "Potency": "inactive"}, {"smiles": "Nc1cc(S(=O)(=O)O)cc2cc(S(=O)(=O)O)cc(O)c12", "Potency": "inactive"}, {"smiles": "CO[Si](CCCNCCNCCN)(OC)OC", "Potency": "inactive"}]}]}
